Test results reported in PubChem BioAssay (Tox21).
Several values for one entry are separate records, joined by “and”; a condition that tells them apart may be missing. Equal values may be shown once. Inconclusive results are not listed. Where a call stands in place of a potency, no number is given. Values without a mark were called inactive. Activity calls are given as the source filed them. Unless noted, calls follow the shape of the dose curve; as a rule, active = well fitted curve in the direction sought with a large enough effect in the repeat runs; inconclusive = weak or mixed curves; inactive = no such curve, though single readings can be large; an effect the other way counts as inactive or inconclusive.

What was measured:
[1] = qHTS assay to identify small molecule agonists of the AP-1 signaling pathway - cell viability counter screen (AID 1159525; calls by dose curve; also: nearly all actives have a fitted effect of over 55% in size; also: potency is read from the fitted curve at half-maximal effect)
Method in brief: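 Intracellular ATP by Cell Titer Glo luminescence (30 min, RT) in the same ME-180 AP-1-bla wells after the 5 h compound exposure at 37 °C. Normalised to tetra n-octyl ammonium bromide and DMSO controls.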

[2] = qHTS assay to identify small molecule antagonists of the retinoid acid receptor (RAR) signaling pathway - cell viability counter screen (AID 1159551); also: nearly all actives have a fitted effect of over 35% in size
Method in brief: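 Cells (C3RL4) are plated, incubated overnight, dosed with compound in DMSO, then given retinol at 1 uM final. After 6 h at 37 C, CellTiter-Glo is added and luminescence read following 30 min at room temperature.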

[3] = qHTS assay to identify small molecule agonists of the constitutive androstane receptor (CAR) signaling pathway - cell viability counter screen (AID 1224836); also: nearly all actives have a fitted effect of over 45% in size; also: potency is read from the fitted curve at half-maximal effect
Method in brief: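 Cell viability multiplexed with the CAR agonist screen: CellTiter-Fluor fluorescence after 23 hr at 37 C. HepG2-CYP2B6-hCAR cells got compounds at 15 concentrations with PK11195 at 0.75 uM final.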

[4] = qHTS assay to identify small molecule antagonists of the constitutive androstane receptor (CAR) signaling pathway - cell viability counter screen (AID 1224837); also: nearly all actives have a fitted effect of over 45% in size; also: potency is read from the fitted curve at half-maximal effect
Method in brief: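 Viability was measured with CellTiter-Fluor in a HepG2 line carrying stably transfected hCAR and a CYP2B6-2.2kb construct. Cells were exposed for 23 hr at 37 C to 15 compound concentrations with 50 nM CITCO as agonist.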

[5] = qHTS RealTime-Glo MT Cell Viability Assay in HepG2 cells - 24 hour (AID 1224867); also: nearly all actives have a fitted effect of over 50% in size; also: potency is read from the fitted curve at half-maximal effect
Method in brief: (§1)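 HepG2 cells (600/well) were dispensed with RealTime-Glo reagents, incubated 5 h at 37 °C, then treated with compounds in DMSO for up to 40 h. Nonlytic NanoLuc luminescence reflecting viable cells was read at each stated time point.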

[6] = qHTS RealTime-Glo MT Cell Viability Assay in HepG2 cells - 32 hour (AID 1224877); also: nearly all actives have a fitted effect of over 55% in size; also: potency is read from the fitted curve at half-maximal effect
Method in brief: as §1

[7] = A CellTox Green Cytotoxicity Assay to monitor cytotoxicity in HepG2 cells - 24 hour (AID 1224878); also: nearly all actives have a fitted effect of over 45% in size; also: potency is read from the fitted curve at half-maximal effect
Method in brief: (§2)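 Cells and non-lytic dye reagent are dispensed together (600 HepG2 cells/well) and incubated 5 h before DMSO compound transfer. Kinetic fluorescence is then recorded in the same wells during 40 h at 37 C.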

[8] = A CellTox Green Cytotoxicity Assay to monitor cytotoxicity in HepG2 cells - 40 hour (AID 1224879); also: nearly all actives have a fitted effect of over 40% in size; also: potency is read from the fitted curve at half-maximal effect
Method in brief: as §2

[9] = A CellTox Green Cytotoxicity Assay to monitor cytotoxicity in HepG2 cells - 32 hour (AID 1224883); also: nearly all actives have a fitted effect of over 50% in size; also: potency is read from the fitted curve at half-maximal effect
Method in brief: as §2

[10] = A CellTox Green Cytotoxicity Assay to monitor cytotoxicity in HEK293 cells - 8 hour (AID 1224884); also: nearly all actives have a fitted effect of over 35% in size; also: potency is read from the fitted curve at half-maximal effect
Method in brief: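 Cells (HEK293, 600/well) and dye reagent are dispensed together. After 5 h at 37 C, 23 nL compound is pinned in. Plates stay at 37 C for 40 h with fluorescence read at 0h, 8h, 16h, 24h, 32h and 40h.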

[11] = qHTS RealTime-Glo MT Cell Viability Assay in HepG2 cells - 16 hour (AID 1224885); also: nearly all actives have a fitted effect of over 50% in size
Method in brief: as §1

[12] = qHTS assay to identify small molecule antagonists of the sonic hedgehog signaling (Shh) pathway - cell viability counter screen (AID 1259367); also: nearly all actives have a fitted effect of over 55% in size; also: potency is read from the fitted curve at half-maximal effect
Method in brief: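 CellTiter-Fluor signal in conditioned medium-stimulated 3T3 Gli1-Luc cells, 23 hr compound exposure, 37C.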

[13] = qHTS assay to identify small molecule agonists of the TGF-beta/Smad signaling pathway - cell viability counter screen (AID 1346829); also: top concentration of the series differs between compounds; nearly all actives have a fitted effect of over 45% in size
Method in brief: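 SBE-bla HEK 293T cells plated overnight, compound exposure 5 hr at 37 C. Viability read in the same wells by CellTiter-Glo luminescence after 30 min at room temperature, following the beta-lactamase read.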

[14] = biological target: Cytochrome P450 2C9 (Homo sapiens) (UniProt P11712); experiment: Cytochrome P450 Family 2 Subfamily C Member 9 (CYP2C9) small molecule antagonists: luciferase reporter qHTS assay (AID 1671198); also: nearly all actives have a fitted effect of over 50% in size; also: potency is read from the fitted curve at half-maximal effect
Method in brief: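 Enzyme-substrate mix preincubated with compound 10 min at room temperature; reaction started with NADPH regeneration solution, 1 h 37C. Luminescent luciferin product read after 20 min detection reagent.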

[15] = biological target: Retinoic acid receptor RXR-alpha (Homo sapiens) (UniProt P19793); experiment: qHTS assay to identify small molecule agonists of the RXR signaling pathway (AID 1159527; calls by dose curve; also: nearly all actives have a fitted effect of over 35% in size; also: potency is read from the fitted curve at half-maximal effect)
Method in brief: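 Agonist-mode beta-lactamase reporter assay: HEK 293T RXR-alpha-UAS-bla cells treated 16 hr at 37 C with compounds, 9-cis retinoic acid as positive control. LiveBLAzer FRET substrate, 405 nm excitation, 460/530 nm emission.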

[16] = qHTS assay to identify small molecule antagonists of the estrogen related receptor (ERR) signaling pathway from Tox21 library - cell viability counter screen (AID 1224834); also: nearly all actives have a fitted effect of over 30% in size; also: potency is read from the fitted curve at half-maximal effect
Method in brief: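 ERR cells, 2,000/well; 6 h settle at 37 C/5% CO2; pin-tool compound transfer in DMSO; 17.5 h at 37 C; CellTiter-Fluor, 30 min; fluorescence intensity.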

[17] = biological target: Nuclear receptor subfamily 1 group I member 2 (Homo sapiens) (UniProt O75469); experiment: Human pregnane X receptor (PXR) small molecule agonists, qHTS assay (AID 1346982); also: potency is read from the fitted curve at half-maximal effect; nearly all actives have a fitted effect of over 35% in size
Method in brief: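 Cells: HepG2 stably carrying PXR-Luc. Medium held 5% charcoal-stripped FBS. Compounds in DMSO added after 5 hr plating, incubated 24 hr, then luminescence quantified with ONE-Glo.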

[18] = qHTS RealTime-Glo MT Cell Viability Assay in HEK293 cells - 32 hour (AID 1224868); also: nearly all actives have a fitted effect of over 50% in size; also: potency is read from the fitted curve at half-maximal effect
Method in brief: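 HEK293 cells seeded with NanoLuc/prosubstrate reagent, rested 5 h at 37 C, then dosed and kept at 37 C up to 40 h. Nonlytic real-time luminescence from viable cells read at 0, 8, 16, 24, 32 and 40 h.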

[19] = biological target: Luciferin 4-monooxygenase (Photinus pyralis) (UniProt P08659); experiment: qHTS assay to identify small molecule inhibitors of firefly luciferase (AID 1224835); also: series mostly up to about 120 µM; nearly all actives have a fitted effect of over 25% in size
Method in brief: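 Inhibition of purified Photinus luciferase is measured by luminescence. Substrate levels (D-luciferin, ATP) sit at their KM values. Each compound is tested in a concentration series.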

[20] = qHTS assay to identify small molecule agonists of the estrogen related receptor signaling pathway with the pleiotropic PPARgamma coactivator (PGC) (AID 1224823)
Method in brief: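 Luminescence readout (One-Glo, 30 min RT) from PGC/ERR cell line treated 18 h at 37 C with pin-tool-delivered DMSO compound solutions; cells plated 6 h before dosing. Quantitative HTS format.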

Luciferin 4-monooxygenase (Photinus pyralis), sequence (P08659 whole entry, looked up): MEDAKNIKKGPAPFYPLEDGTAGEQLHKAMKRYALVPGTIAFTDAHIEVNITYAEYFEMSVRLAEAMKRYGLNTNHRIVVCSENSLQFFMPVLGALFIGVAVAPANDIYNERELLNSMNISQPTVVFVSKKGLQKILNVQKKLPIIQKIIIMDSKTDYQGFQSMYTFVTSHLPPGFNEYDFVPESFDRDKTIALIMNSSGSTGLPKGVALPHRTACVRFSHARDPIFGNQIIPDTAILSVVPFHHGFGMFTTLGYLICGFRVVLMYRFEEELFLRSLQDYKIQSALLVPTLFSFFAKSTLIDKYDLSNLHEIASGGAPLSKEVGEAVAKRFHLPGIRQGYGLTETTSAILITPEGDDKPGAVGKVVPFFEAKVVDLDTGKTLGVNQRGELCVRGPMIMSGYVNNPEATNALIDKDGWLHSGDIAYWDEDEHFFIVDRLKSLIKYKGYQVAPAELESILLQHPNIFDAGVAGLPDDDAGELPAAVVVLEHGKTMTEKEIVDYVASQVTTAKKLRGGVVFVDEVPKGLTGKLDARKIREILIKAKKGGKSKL
Nuclear receptor subfamily 1 group I member 2 (Homo sapiens), sequence (O75469 whole entry, looked up): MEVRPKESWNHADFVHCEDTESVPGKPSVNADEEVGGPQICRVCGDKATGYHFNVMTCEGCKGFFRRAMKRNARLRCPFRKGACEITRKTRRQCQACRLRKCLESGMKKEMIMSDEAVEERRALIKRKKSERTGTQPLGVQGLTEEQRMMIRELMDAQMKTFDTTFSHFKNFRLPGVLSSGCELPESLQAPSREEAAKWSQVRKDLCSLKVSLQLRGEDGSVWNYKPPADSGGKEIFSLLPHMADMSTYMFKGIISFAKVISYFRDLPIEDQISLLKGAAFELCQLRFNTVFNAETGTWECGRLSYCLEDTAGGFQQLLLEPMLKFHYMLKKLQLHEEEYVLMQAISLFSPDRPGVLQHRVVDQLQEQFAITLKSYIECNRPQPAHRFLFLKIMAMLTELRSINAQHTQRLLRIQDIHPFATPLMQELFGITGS
Retinoic acid receptor RXR-alpha (Homo sapiens), sequence (P19793 whole entry, looked up): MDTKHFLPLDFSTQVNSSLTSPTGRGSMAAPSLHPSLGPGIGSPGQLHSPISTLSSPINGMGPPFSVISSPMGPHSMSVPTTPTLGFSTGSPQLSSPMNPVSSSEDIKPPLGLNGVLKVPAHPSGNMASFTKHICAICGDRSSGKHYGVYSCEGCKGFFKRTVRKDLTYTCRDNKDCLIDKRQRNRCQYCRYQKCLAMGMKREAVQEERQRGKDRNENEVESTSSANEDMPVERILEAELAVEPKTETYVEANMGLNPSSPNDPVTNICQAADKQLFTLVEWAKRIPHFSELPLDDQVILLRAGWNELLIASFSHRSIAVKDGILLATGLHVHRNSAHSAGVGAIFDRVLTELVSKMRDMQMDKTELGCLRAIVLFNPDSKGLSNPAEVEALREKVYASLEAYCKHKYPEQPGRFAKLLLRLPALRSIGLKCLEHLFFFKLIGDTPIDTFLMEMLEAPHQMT
Cytochrome P450 2C9 (Homo sapiens), sequence (P11712 whole entry, looked up): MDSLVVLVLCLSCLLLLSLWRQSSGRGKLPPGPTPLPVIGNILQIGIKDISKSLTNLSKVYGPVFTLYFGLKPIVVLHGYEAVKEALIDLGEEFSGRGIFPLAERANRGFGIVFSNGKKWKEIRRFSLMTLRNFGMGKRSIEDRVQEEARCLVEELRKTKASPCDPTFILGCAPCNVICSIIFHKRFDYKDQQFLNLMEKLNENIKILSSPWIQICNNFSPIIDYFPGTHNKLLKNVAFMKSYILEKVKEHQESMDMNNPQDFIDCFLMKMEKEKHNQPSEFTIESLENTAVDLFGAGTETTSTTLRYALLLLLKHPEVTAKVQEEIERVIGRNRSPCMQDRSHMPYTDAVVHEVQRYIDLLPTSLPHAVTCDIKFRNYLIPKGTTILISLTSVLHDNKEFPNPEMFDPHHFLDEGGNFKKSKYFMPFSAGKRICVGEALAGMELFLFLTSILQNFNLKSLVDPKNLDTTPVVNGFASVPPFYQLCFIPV

What does the source list for OC(Cc1ccccc1Cl)(Cn1[nH]cnc1=S)C1(Cl)CC1 (configuration not stated)?
Potency [1]: inactive; Potency [2]: inactive; Potency [3]: inactive; Potency [4]: inactive; Potency [5]: inactive; Potency [6]: inactive; Potency [7]: inactive; Potency [8]: inactive; Potency [9]: inactive; Potency [10]: inactive; Potency [11]: inactive; Potency [12]: inactive; outcome [13]: inactive; Potency [14]: 0.894 µM (active)

With CNC(=O)Oc1cc(C)c(SC)c(C)c1 as the molecule, how does the Potency [1] read?
The Potency was “inactive”.

What about the Potency [15] of the same molecule?
The Potency was “inactive”.

What about the Potency [2] of the same molecule?
Its Potency is “inactive”.

And the Potency [16]?
The Potency was “inactive”.

What about the Potency [3] of the same molecule?
Its Potency is “inactive”.

What about the Potency [4] of the same molecule?
The Potency was “inactive”.

What about the Potency [5] of the same molecule?
Its Potency is “inactive”.

What about the Potency [6] of the same molecule?
Its Potency is “inactive”.

And the Potency [7]?
Its Potency is “inactive”.

And the Potency [8]?
Its Potency is “inactive”.

What about the Potency [9] of the same molecule?
The Potency was “inactive”.

What about the Potency [10] of the same molecule?
The Potency was “inactive”.

What about the Potency [11] of the same molecule?
The Potency was “inactive”.

And the Potency [12]?
Its Potency is “inactive”.

And the outcome [13]?
The outcome was “inactive”.

And the Potency [17]?
The Potency was 61.1 µM (active).

With CC(C)(C)c1cc(C(C)(C)C)c(O)c(C(C)(C)C)c1 as the molecule, how does the Potency [15] read?
The Potency was 15.5 µM (active).

What does the source list for O=C(Nc1ccccc1-c1ccc(Cl)cc1)c1cccnc1Cl?
Potency [1]: inactive; Potency [2]: inactive; Potency [3]: inactive; Potency [4]: inactive; Potency [5]: inactive; Potency [6]: inactive; Potency [7]: 41.2 µM (active); Potency [8]: 46.3 µM (active); Potency [9]: 46.3 µM (active); Potency [10]: 46.3 µM (active); Potency [11]: inactive; Potency [12]: inactive; Potency [17]: 10.3 µM (active); Potency [14]: inactive

For CCC(C)=O, which Potency [15] is on record?
The Potency was “inactive”.

For Nc1ccc([N+](=O)[O-])cc1, which Potency [1] is on record?
The Potency was 38.9 µM (active).

And the Potency [16]?
The Potency was 15.4 µM (active).

And the Potency [4]?
The Potency was 30.6 µM (active).

What about the Potency [5] of the same molecule?
Its Potency is “inactive”.

And the Potency [18]?
The Potency was 38.9 µM (active).

What about the Potency [6] of the same molecule?
The Potency was “inactive”.

What about the Potency [7] of the same molecule?
The Potency was 43.6 µM (active).

What about the Potency [8] of the same molecule?
Its Potency is 43.6 µM (active).

And the Potency [9]?
Its Potency is 43.6 µM (active).

What about the Potency [11] of the same molecule?
The Potency was “inactive”.

And the outcome [13]?
The outcome was “inactive”.

And the Potency [17]?
The Potency was 61.1 µM (active).

And the Potency [14]?
Its Potency is 25.2 µM (active).

With CN1CSC(=S)N(C)C1 as the molecule, how does the Potency [2] read?
Its Potency is “inactive”.

And the Potency [16]?
Its Potency is 6.08 µM (active) and 13.6 µM (active).

What about the Potency [19] of the same molecule?
The Potency was “inactive”.

What about the Potency [3] of the same molecule?
The Potency was 4.83 µM (active) and 15.3 µM (active).

What about the Potency [4] of the same molecule?
The Potency was 5.42 µM (active) and 7.67 µM (active).

What about the Potency [5] of the same molecule?
The Potency was 17.3 µM (active).

What about the Potency [18] of the same molecule?
The Potency was 17.3 µM (active) and 24.5 µM (active).

And the Potency [6]?
Its Potency is 15.4 µM (active).

And the Potency [7]?
Its Potency is 10.9 µM (active) and 27.5 µM (active).

What about the Potency [8] of the same molecule?
The Potency was 12.2 µM (active) and 10.9 µM (active).

And the Potency [9]?
Its Potency is 10.9 µM (active) and 21.8 µM (active).

And the Potency [10]?
The Potency was “inactive”.

What about the Potency [11] of the same molecule?
The Potency was “inactive”.

What about the Potency [12] of the same molecule?
Its Potency is 3.05 µM (active) and 13.6 µM (active).

And the outcome [13]?
The outcome was “inactive”.

And the Potency [17]?
The Potency was 5.43 µM (active).

And the Potency [14]?
The Potency was 8.91 µM (active).

For OCC(c1ccc(Cl)cc1)c1ccc(Cl)cc1, which Potency [1] is on record?
Its Potency is 49 µM (active).

And the Potency [15]?
The Potency was “inactive”.

What about the Potency [16] of the same molecule?
Its Potency is 48.6 µM (active).

What about the Potency [19] of the same molecule?
Its Potency is “inactive”.

And the Potency [18]?
The Potency was 34.7 µM (active).

And the Potency [7]?
Its Potency is 38.9 µM (active).

What about the Potency [8] of the same molecule?
The Potency was 38.9 µM (active).

And the Potency [9]?
The Potency was 38.9 µM (active).

And the Potency [10]?
Its Potency is 43.6 µM (active).

What about the outcome [13] of the same molecule?
Its outcome is “inactive”.

And the Potency [14]?
Its Potency is 12.6 µM (active).

With O=[N+]([O-])c1c(Cl)c(Cl)cc(Cl)c1Cl as the molecule, how does the Potency [1] read?
Its Potency is “inactive”.

And the Potency [2]?
Its Potency is “inactive”.

What about the Potency [20] of the same molecule?
The Potency was “inactive”.

And the Potency [16]?
The Potency was “inactive”.

And the Potency [19]?
The Potency was “inactive”.

And the Potency [3]?
The Potency was “inactive”.

And the Potency [4]?
Its Potency is “inactive”.

And the Potency [5]?
The Potency was “inactive”.

And the Potency [18]?
The Potency was “inactive”.

And the Potency [6]?
Its Potency is “inactive”.

And the Potency [8]?
The Potency was 54.9 µM (active).

What about the Potency [9] of the same molecule?
Its Potency is 54.9 µM (active).

What about the Potency [11] of the same molecule?
The Potency was “inactive”.

What about the Potency [12] of the same molecule?
Its Potency is “inactive”.

What about the outcome [13] of the same molecule?
The outcome was “inactive”.
